Consider 13 compounds from PubChem BioAssay.

Assay [1] can be described thus: resazurin metabolic signal in HepG2 cells – cell-based, resazurin fluorescence, 24 h, PK04 Diversity Set, profiling panel (AID 1172). Note: test concentration not given here. Conditions: HepG2 viability, higher = more signal. Background: Resazurin is reduced to fluorescent resorufin, in cell work by metabolically active cells.
Assay [2] can be described thus: budding yeast growth changes without added modifier – OD600, strain BY4716, 24 h, basal condition, primary screen (AID 1173). Conditions: S. cerevisiae BY4716 growth, OD600, 24 h; higher = more signal, called active from +8 up or from −8 down.
Assay [3] can be described thus: viability profiling in MM1S myeloma cells – cell-based, resazurin fluorescence, basal, 24 h, PK04 Diversity Set, profiling panel (AID 1174).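 Note: MM1S multiple myeloma cell line; test concentration not given here.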 Conditions: higher = more signal, called active from +8 up or from −8 down.
Assay [4] concerns the target Dihydroorotate dehydrogenase (quinone), mitochondrial (Plasmodium falciparum (isolate 3D7)) (UniProt Q08210). The assay can be described thus: inhibition of P. falciparum DHODH – biochemical, C-terminal His tag, absorbance 600 nm, primary screen (AID 1175).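 Note: recombinant parasite enzyme with a five histidine tag at its C terminus; test concentration not given here.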 The following applies: PfDHODH enzyme, DCIP absorbance 600 nm; higher = more signal, called active from +8 up or from −8 down.

Assay [5] can be described thus: inhibition of PAO1 biofilm formation – strain PAO1, LB-PBS medium, absorbance 600 nm, primary screen (AID 1176). Note: test concentration not given here. The following applies: P. aeruginosa PAO1 growth/biofilm, A600, 12 h; higher = more signal.
Assay [6] can be described thus: growth modulation of vineyard yeast isolate – strain RM11-1a, OD600, basal, 24 h, primary screen (AID 1177).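 Note: cultures grown under basal conditions with no added stressor; test concentration not given here.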 The following applies: S. cerevisiae RM11-1a growth, OD600, 24 h; higher = more signal, called active from +8 up or from −8 down.
Assay [7] in a line: growth of efflux-deficient E. coli DRC39 – strain DRC39, OD650, 24 h, E. coli filamentation inducers, primary screen (AID 1178).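 Note: growth measured as culture turbidity by optical density at 650 nm; test concentration not given here.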 The following applies: E. coli DRC39 acrAB, higher = more signal, called active from +8 up or from −8 down.
A short description of assay [8]: growth of efflux-deficient E. coli DRC39 – strain DRC39, OD650, 48 h, E. coli filamentation inducers, primary screen (AID 1179).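 Note: screen aims at cell division blockers that make cells filament.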 Conditions: E. coli DRC39 delta-acrAB growth, higher = more signal, called active from +8 up or from −8 down.
A short description of assay [9]: viability profiling in RPMI8226 myeloma cells – cell-based, resazurin fluorescence, basal, 24 h, PK04 Diversity Set, profiling panel (AID 1180).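 Note: RPMI8826 multiple myeloma cell line at 5000 cells per well; test concentration not given here.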 Conditions: higher = more signal.
Assay [10] deals with E3 ubiquitin-protein ligase XIAP (Homo sapiens) (UniProt P98170). Description: small molecules binding XIAP protein – biophysical, small-molecule microarray, fluorescence 635 nm, primary screen (AID 1181).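 Note: score merges 667 nm emission and signal to noise over triplicate slides.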 Conditions: higher = more signal.
E3 ubiquitin-protein ligase XIAP (Homo sapiens), sequence (P98170 whole entry, looked up): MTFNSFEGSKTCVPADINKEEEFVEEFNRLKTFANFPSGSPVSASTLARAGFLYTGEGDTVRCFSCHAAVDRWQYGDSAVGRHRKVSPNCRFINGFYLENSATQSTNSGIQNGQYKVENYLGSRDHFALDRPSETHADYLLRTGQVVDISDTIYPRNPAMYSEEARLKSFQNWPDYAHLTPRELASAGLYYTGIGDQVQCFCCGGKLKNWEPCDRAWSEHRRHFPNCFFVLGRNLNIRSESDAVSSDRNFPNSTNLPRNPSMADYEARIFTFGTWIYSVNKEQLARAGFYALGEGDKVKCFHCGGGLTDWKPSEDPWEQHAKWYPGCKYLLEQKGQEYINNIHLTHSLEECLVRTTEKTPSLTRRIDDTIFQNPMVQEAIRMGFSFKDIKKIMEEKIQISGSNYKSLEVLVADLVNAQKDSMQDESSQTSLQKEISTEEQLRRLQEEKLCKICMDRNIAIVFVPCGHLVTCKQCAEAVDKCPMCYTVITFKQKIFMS

Calls of active or inactive are those of the source. Unless noted, the rule behind the calls is not given here.

Dihydroorotate dehydrogenase (quinone), mitochondrial (Plasmodium falciparum (isolate 3D7)), sequence (Q08210 whole entry, looked up): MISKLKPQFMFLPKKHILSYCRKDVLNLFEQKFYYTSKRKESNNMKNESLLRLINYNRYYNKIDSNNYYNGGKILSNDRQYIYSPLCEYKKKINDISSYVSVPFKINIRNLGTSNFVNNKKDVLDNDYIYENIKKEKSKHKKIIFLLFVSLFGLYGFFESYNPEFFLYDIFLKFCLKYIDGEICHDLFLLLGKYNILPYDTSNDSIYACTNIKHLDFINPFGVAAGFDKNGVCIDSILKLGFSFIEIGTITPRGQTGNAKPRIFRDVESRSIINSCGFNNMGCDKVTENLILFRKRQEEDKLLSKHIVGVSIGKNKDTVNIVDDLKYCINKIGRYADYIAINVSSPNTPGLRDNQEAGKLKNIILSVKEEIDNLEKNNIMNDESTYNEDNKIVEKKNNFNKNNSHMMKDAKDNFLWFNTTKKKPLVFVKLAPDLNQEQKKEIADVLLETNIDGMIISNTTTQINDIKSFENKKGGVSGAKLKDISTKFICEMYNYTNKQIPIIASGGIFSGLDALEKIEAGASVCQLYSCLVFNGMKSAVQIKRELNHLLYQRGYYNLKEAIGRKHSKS

On to `CC(=O)NCCCC[C@@H]1NC(=O)[C@H]2C[C@@H](C(=O)NCCCCCN)[C@@H](c3cccc(OCCO)c3)N2C1=O`, for which the z-score in assay [1] was 0.382; in [2], -1.74 (inactive); in assay [3], 1.18 (inactive); in assay [5], 0.0904 (inactive); in [6] it was -1.1 (inactive); in [7] it was 1.03 (inactive). Besides, the z-score in assay [8] was 1.24 (inactive); in assay [9], 1.5. For the same compound, the composite z-score was -0.613 (inactive) in [4] and -0.02 in [10].

For `COc1ccc(C(=O)Nc2ccc(CN3C(=O)[C@@]4(O[C@@H](CC(=O)N5Cc6ccccc6C[C@H]5CO)[C@H]([Si](C)(C)c5ccc(OC)cc5)[C@H]4C)c4ccccc43)cc2)cc1`, the z-score in [1] was 0.473; in [2] it was -0.273 (inactive); in assay [3] it was -1.66 (inactive); in [5], 0.896 (inactive); in assay [6], 1.23 (inactive); in [7], 0.704 (inactive). The z-score in assay [8] was 0.241 (inactive); in assay [9] it was -1.04. For the same compound, the figures for the composite z-score in assay [4] and in assay [10] were -3.48 (inactive) and -0.127, respectively.

`CCC[C@@H]1C[C@@]1(CCC)[C@@H](NC(=O)c1ccco1)c1ccc(Cl)cc1`: the z-score is 1.6 in assay [1]; 0.614 (inactive) in assay [2]; 0.254 (inactive) in assay [3]; 0.439 (inactive) in [5]; 0.288 (inactive) in assay [6]; -0.195 (inactive) in [7]. Also, the figures for the z-score in [8] and in assay [9] were 0.105 (inactive) and -1.67, respectively. The composite z-score in [4] was -0.152 (inactive); in [10], -0.683.

Consider `COCCOC(=O)N1C(=O)[C@@]2(c3cc(C#CC4(O)CCCCCC4)ccc31)[C@H](C(=O)NC[C@H](O)c1ccccc1)[C@H]1C(=O)O[C@H](c3ccccc3)[C@H](c3ccccc3)N1[C@@H]2c1ccc(OCCO)cc1`, for which the z-score in assay [1] was 1.49; in assay [2] it was 0.385 (inactive); in assay [3], -0.909 (inactive); in assay [5], 1.05 (inactive); in assay [6] it was 2.73 (inactive); in assay [7], 0.608 (inactive). Moreover, the figures for the z-score in [8] and in assay [9] were 0.187 (inactive) and 0.0705, respectively. Also, the composite z-score in [4] is -1.38 (inactive); in assay [10], 0.643.

Consider `CCOc1cc(C(O)C2C=CC3C(=O)NC(=O)C3N2Nc2ccccn2)ccc1O` (stereo not given), for which the z-score in assay [1] was -1.35; in [2], 1.67 (inactive); in assay [3], -1.33 (inactive); in assay [5], 0.599 (inactive); in assay [6], 0.24 (inactive); in assay [7], -1.17 (inactive). The z-score was -0.0662 (inactive) in [8] and -0.672 in assay [9]. Moreover, the figures for the composite z-score in assay [4] and in [10] were 0.21 (inactive) and 0.0652, respectively.

With `CC(C)CCC[C@@H](C)[C@H]1CC[C@@]2(C)C3=C(CC[C@]12C)[C@@]1(C)CC[C@H](OC(=O)c2ccc(N)cc2)C(C)(C)C1CC3` (stereo not given in full), the z-score in assay [1] was -0.322; in assay [2], -0.863 (inactive); in [3] it was 0.467 (inactive); in [5], 0.589 (inactive); in [6], -2.11 (inactive); in assay [7], 0.965 (inactive). Further, the z-score is 1.16 (inactive) in assay [8] and 0.826 in assay [9]. The values for the composite z-score in assay [4] and in assay [10] were -2.03 (inactive) and 0.45, respectively.

Turning to `CC1=C2[C@@H](CCc3ccccc3)OB(O)C[C@@H]2[C@@H]2C(=O)C=CC(=O)[C@@H]2C1`, the z-score in assay [1] is -0.548; in [2], -17.6 (active); in assay [3], -1.06 (inactive); in assay [5], 0.589 (inactive); in [6], -0.055 (inactive); in assay [7] it was -0.367 (inactive). Moreover, the z-score in assay [8] is -0.0244 (inactive); in assay [9], -1.13. The values for the composite z-score in assay [4] and in [10] were -3.6 (inactive) and 0.0325, respectively.

Regarding `O=C1NC(=O)C2C1C=CC(C(O)c1ccc(-c3ccccc3)s1)N2Nc1ccccn1` (stereo not given), the z-score in assay [1] was -1.04; in [2], 1.14 (inactive); in assay [3], -1.12 (inactive); in assay [5], 1.23 (inactive); in [6], 0.347 (inactive); in assay [7], 0.547 (inactive). Further, the z-score was 0.193 (inactive) in [8] and -1.17 in assay [9]. Further, the composite z-score in assay [4] is 1.24 (inactive); in assay [10], 0.549.

In the case of `Cc1ccc(F)cc1S(=O)(=O)N[C@@H]1CCN(C(=O)c2ccc(OC(C)C)cc2)C1`, the z-score is 0.157 in assay [1]; -2.17 (inactive) in assay [2]; 0.554 (inactive) in assay [3]; -0.165 (inactive) in assay [5]; -0.455 (inactive) in assay [6]; 1.16 (inactive) in [7]. Moreover, the z-score in assay [8] was 0.427 (inactive); in [9], 0.339. For the same compound, the composite z-score in assay [4] was -0.431 (inactive); in [10], 0.0336.

Consider `COCCOC(=O)N1C(=O)[C@@]2(c3cc(C#Cc4ccc(OC)cc4)ccc31)[C@H](C(N)=O)[C@H]1C(=O)O[C@H](c3ccccc3)[C@H](c3ccccc3)N1[C@@H]2c1ccc(OCCO)cc1`, for which the z-score is 0.0456 in assay [1]; 1.61 (inactive) in [2]; -1.41 (inactive) in [3]; 1.71 (inactive) in [5]; 2.42 (inactive) in [6]; -0.315 (inactive) in assay [7]. The values for the z-score in assay [8] and in assay [9] were -0.697 (inactive) and -1.82, respectively. For the same compound, the composite z-score in assay [4] was -0.0352 (inactive); in [10] it was -0.157.

Take `CCCCCCC#C[Si](O[C@H](c1ccccc1)c1cn(Cc2cccc(Cl)c2)nn1)(C(C)C)C(C)C`: the z-score in [1] is 0.809; in assay [2], -0.419 (inactive); in assay [3] it was 1.31 (inactive); in assay [5] it was 0.101 (inactive); in assay [6], 0.738 (inactive); in assay [7], 0.804 (inactive). Moreover, the values for the z-score in assay [8] and in assay [9] were 1.19 (inactive) and 2.01, respectively. Further, the composite z-score in assay [4] was -0.0872 (inactive); in assay [10], -0.0447.

As to `COC(=O)[C@@]1(Cc2ccccc2)[C@H]2c3cc(C(=O)N4CCCC4)n(Cc4ccc(OC(F)(F)F)cc4)c3C[C@H]2CN1C(=O)c1ccccc1`, the z-score is -1.22 in assay [1]; 1.61 (inactive) in assay [2]; -2.46 (inactive) in assay [3]; 0.632 (inactive) in assay [5]; 1.85 (inactive) in assay [6]; -1.22 (inactive) in assay [7]. The z-score is -0.439 (inactive) in assay [8] and -2.62 in assay [9]. The composite z-score in [4] was 0.868 (inactive); in assay [10], 0.131.

Consider `COC(=O)[C@]1(Cc2ccccc2CN=[N+]=[N-])N=C(c2ccc(OCCCO)cc2)O[C@@H]1c1ccccc1`, for which the z-score in assay [1] was -2.08; in [2] it was 1.42 (inactive); in [3], -4.5 (inactive); in assay [5] it was 0.948 (inactive); in [6] it was 3.06 (inactive); in assay [7] it was 0.286 (inactive). The z-score in [8] was -0.865 (inactive); in assay [9] it was -5.26. For the same compound, the composite z-score was 2.51 (inactive) in assay [4] and -0.184 in assay [10].
